Our source for the inhibition values is ChEMBL document CHEMBL3433997, “St. Jude Leishmania screening dataset” (2016).

Structures are written as SMILES.

In this experiment the target is Solute carrier family 2, facilitated glucose transporter member 1 (Homo sapiens) (UniProt P11166). Briefly: ST_JUDE_LEISH: Cytotoxicity at 2uM final concentration against transgenic Leishmania Mexicana promastigotes LmGLUT1 that are glucose transport deficient and complemented with the human glucose transporter GLUT1. Activity is measured by DNA content using SYBR green in vitro. The class given is functional.
Solute carrier family 2, facilitated glucose transporter member 1 (Homo sapiens), sequence (P11166 whole entry): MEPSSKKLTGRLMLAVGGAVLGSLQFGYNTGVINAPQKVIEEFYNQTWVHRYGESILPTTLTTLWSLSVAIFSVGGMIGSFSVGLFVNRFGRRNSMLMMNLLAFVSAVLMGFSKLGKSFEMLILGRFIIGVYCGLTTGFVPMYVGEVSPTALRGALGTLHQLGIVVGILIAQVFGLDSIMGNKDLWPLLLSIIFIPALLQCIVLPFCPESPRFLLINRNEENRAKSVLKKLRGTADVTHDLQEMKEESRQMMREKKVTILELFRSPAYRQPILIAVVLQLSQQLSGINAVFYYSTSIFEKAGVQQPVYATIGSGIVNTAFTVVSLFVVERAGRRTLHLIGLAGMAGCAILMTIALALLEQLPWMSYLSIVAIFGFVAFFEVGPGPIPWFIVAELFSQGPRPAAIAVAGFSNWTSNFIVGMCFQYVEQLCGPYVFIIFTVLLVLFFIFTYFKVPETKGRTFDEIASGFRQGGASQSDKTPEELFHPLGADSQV
As a reminder, the inhibition is the change of the read-out against control, counted positive when it falls. Take `CCN(CCCN1CCCCC1)c1cc(C)nc(Nc2ccc(C)c(C)c2)n1`: the inhibition was found to be 4.78%. Regarding `C=CCn1c(Sc2ccc(C#N)c([N+](=O)[O-])c2)nnc1-c1ccc(Cl)cc1`, the inhibition came to 5.68%. Then `CC(C)COc1ccc(Cl)cc1Cc1nc(-c2nc3ccc(CN(C)C)cc3[nH]2)co1`, with 4.88%. Then `COc1cc(C(F)(F)F)c2cc(CNCCCNc3nc4ccccc4[nH]3)[nH]c2c1`, with 1.29%. Then `COc1ccc2c(N/N=C/c3cccc([N+](=O)[O-])c3)cc(C)nc2c1`, with 1.12%. For the compound `COc1ccc2[nH]ccc(=NN=Cc3ccc(Cl)cc3)c2c1`, the inhibition is 1.86%. Then `O=C(NCCc1ccccc1)N(Cc1ccccc1-c1cccc(CNCCc2ccccc2)c1)C1CCN(Cc2ccccc2)CC1`, with 2.61%; and `Cc1ccccc1C1CCN(C2CCC(NC(=O)/C=C/c3cc(F)ccc3C(F)(F)F)CC2)CC1` (centres undefined), with 0.1%; and `CCOC(=O)CN1Cc2cc(NCc3ccc4ccc5nc(C)[nH]c(=O)c5c4c3)ccc2C1=O`, with 0.55%.

For the compound `CN(C)Cc1ccc(-c2cccc(Nc3nccc(NCC(O)c4ccccc4)n3)c2)cc1` (centres undefined), the inhibition is 0.75%. Under `O=c1c(NCCCN(Cc2ccc(F)cc2)c2ccccn2)c(NCc2ccncc2)c1=O` stands 4.35%; under `COc1ccccc1-c1cccc2c(NC(=O)Nc3ccc4nccc(N5CCN(C)CC5)c4c3)ccnc12`, 1.85%; under `CCOc1cccc(C2c3c(oc4ccccc4c3=O)C(=O)N2CCN(CC)CC)c1` (centres undefined), 4.85%.

Consider `NC(=O)c1cccc(Nc2nccc(Nc3ccc4[nH]c(-c5ccccc5)cc4c3)n2)c1`, for which the inhibition was -0.28%. Then `COc1ccc(CNCCc2cccs2)cc1-c1ccc(S(=O)(=O)NCCN2CCCC2)cc1`, with 5.85%; and `N#Cc1cccc(C(O)C2CN(CCC3CCCCC3)CCC2(O)c2ccccc2)c1` (centres undefined), with -1.82%. Under `CCCNC(=O)C1Cc2c([nH]c3cc(Br)ccc23)C2(CCN(CCc3ccccc3)CC2)N1` (centres undefined) stands 2.03%; under `CCc1c(C)c2ccc3c(c2oc1=O)CN(CCc1ccc(F)cc1)CO3`, 6.07%; under `CC(C)N1CCN(C(CN2CCN(CCCOc3ccc(-c4ccccc4)cc3)CC2)c2ccc(F)cc2)CC1` (centres undefined), 60.6%. Regarding `Cc1cccc(OCC(=O)Nc2cccc(NC(=O)COc3cccc(C)c3)n2)c1`, the inhibition turned out to be 0.99%. Then `CCc1ccccc1N1CCN(CCCC(=O)c2ccc(NC(=O)c3ccc(Cl)cc3)cc2)CC1`, with 3.6%; and `C[C@@H](Nc1nc(NCc2ccccc2)c2sccc2n1)c1ccccc1`, with 24%. Under `CC(C)C[C@H](Nc1ccc(C#N)c2ccccc12)C(=O)NC(C)(C)C12CC3CC(CC(C3)C1)C2` stands 4.34%; under `CCOc1cc(C(=O)N[C@@H](Cc2ccccc2)[C@H](O)CNCc2cc(OC)cc(OC)c2)cc(N2CCCCS2(=O)=O)c1`, 0.3%.

As for `COc1cc2c(cc1OC)C(c1ccc(Br)cc1)CN(C)CC2` (centres undefined), the inhibition worked out at 1.39%. Then `Cc1cccc2nc(-c3cccc(-c4cccc(NC(=O)c5cn(C)c(=O)n5C)c4)c3)[nH]c12`, with 1.98%; and `COc1cc(OC)cc(-c2nn(-c3ccc([N+](=O)[O-])cc3C#N)c(=S)n2CC2CCCO2)c1` (centres undefined), with 2.04%. Regarding `O=C(NC1CCCCC1)N(Cc1ccc(-c2cccc(CNCc3ccc4c(c3)OCO4)c2)cc1)C1CCN(Cc2ccccc2)CC1`, the inhibition was 2.19%. Then `COc1ccc(Nc2nc(NC3CCN(C)CC3)cc(-c3ccc(OC)cc3)n2)cc1`, with 2.07%; and `COc1ccc(N2CCN(C(CNC(=O)C3CCCCC3)c3ccc4c(c3)OCO4)CC2)cc1` (centres undefined), with 3.65%; and `CCOC(=O)c1cnc2c(OC)cc(OC)c(Cl)c2c1Nc1cccc(C)c1`, with 9.4%. As for `O=C(c1ccc(Cl)cc1Cl)N1CCCC(C(F)(F)F)C1` (centres undefined), the inhibition amounted to 8.69%. Under `CCN(Cc1ccc(-c2ccc(C(F)(F)F)cc2)cc1)C(=O)Cn1c(SCc2cccc(F)c2F)cc(=O)c2cc(CN3CCCCC3)ccc21` stands 0.46%; under `C=CCn1c(=N)c(C(=O)NCc2ccc(F)cc2)cc2c(=O)n3cccc(C)c3nc21`, 3.56%; under `CC1=C(C(=O)Nc2ccc(Cl)cc2)C(c2ccncc2)n2nc(C(F)(F)F)nc2N1` (centres undefined), 3.72%. As for `CCN(CCCN1CCCCC1)c1cc(C)nc(Nc2ccc(C)cc2C(F)(F)F)n1`, the inhibition was -1.87%. Under `Cc1cc(N2CCN(C3CCCCC3)CC2)nc2cccc(O)c12` stands -1.8%; under `O=C(/C=C/c1ccc(Cl)c(Cl)c1)NCCCCCN1CCCN(C(=O)Nc2ccc(Cl)cc2)CC1`, 0.39%; under `CC(C)c1ccc(CN2CCCCC(NC(=O)c3cc(-c4ccccc4Cl)cs3)C2)cc1` (centres undefined), -0.41%.
